# Laboratory results from PubChem BioAssay.
# The source made the active and inactive calls.
# Key:
# [1] = E. coli DRC41 culture turbidity changes, primary screen, E. coli filamentation inducer project, strain DRC41, OD650, 48 h (AID 1152);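 note: E. coli MC1000 strain DRC41 lacking acrAB efflux pump and sulA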; details: E. coli DRC41 (acrAB sulA), higher = more signal, called active from +8 up or from −8 down
# [2] = small-molecule binders of probe aLefty1, primary screen, biochemical, small-molecule microarray, 635/667 nm fluorescence (AID 1153); details: higher = more signal;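 note: score merges spot fluorescence with signal-to-noise ratio from the scanned slide images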
# [3] = PSAC antagonists in infected red cells, primary screen, cell-based, P. falciparum Indochina, OD700, 1 h (AID 1154); details: P. falciparum Indochina infected RBC osmotic lysis, higher = more signal, called active from +8 up or from −8 down
# [4] = PSAC antagonists in infected red cells, primary screen, cell-based, P. falciparum Indochina, OD700, 2 h (AID 1155);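 note: lysis reports solute entry through the parasite surface anion channel PSAC; channel blockers reduce lysis of infected cells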; details: P. falciparum Indochina infected erythrocytes, osmotic lysis OD700; higher = more signal, called active from +8 up or from −8 down
# [5] = osmotic lysis modulators in infected erythrocytes, primary screen, PSAC antagonist project, cell-based, P. falciparum Indochina, OD700, 3 h (AID 1156); details: higher = more signal, called active from +8 up or from −8 down
# [6] = PSAC antagonists in infected red cells, primary screen, cell-based, P. falciparum Indochina, OD700, 18 h (AID 1157); details: P. falciparum Indochina infected erythrocytes, osmotic lysis OD700, 18 h; higher = more signal, called active from +8 up or from −8 down
# [7] = modulators of S6 phosphorylation in cells, primary screen, cell-based, A549, cytoblot, luminescence, serum-stimulated (AID 1158); details: A549 phospho-S6 cytoblot, 5 h, higher = more signal;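 note: serum-stimulated A549 lung adenocarcinoma cells; signal is phosphorylated S6 detected by cytoblot immunostaining with HRP secondary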
# [8] = target: NADPH oxidase 2 (Homo sapiens) (UniProt P04839); experiment: NOX2-dependent H2O2 signal modulators, primary screen, NOX inhibitor project, cell-based, HEK293-NOX2, PMA-stimulated, Amplex Red fluorescence (AID 1159); details: 45 min, higher = more signal, called active from +8 up or from −8 down; note: test concentration not given here
# NADPH oxidase 2 (Homo sapiens), sequence (P04839 whole entry, looked up): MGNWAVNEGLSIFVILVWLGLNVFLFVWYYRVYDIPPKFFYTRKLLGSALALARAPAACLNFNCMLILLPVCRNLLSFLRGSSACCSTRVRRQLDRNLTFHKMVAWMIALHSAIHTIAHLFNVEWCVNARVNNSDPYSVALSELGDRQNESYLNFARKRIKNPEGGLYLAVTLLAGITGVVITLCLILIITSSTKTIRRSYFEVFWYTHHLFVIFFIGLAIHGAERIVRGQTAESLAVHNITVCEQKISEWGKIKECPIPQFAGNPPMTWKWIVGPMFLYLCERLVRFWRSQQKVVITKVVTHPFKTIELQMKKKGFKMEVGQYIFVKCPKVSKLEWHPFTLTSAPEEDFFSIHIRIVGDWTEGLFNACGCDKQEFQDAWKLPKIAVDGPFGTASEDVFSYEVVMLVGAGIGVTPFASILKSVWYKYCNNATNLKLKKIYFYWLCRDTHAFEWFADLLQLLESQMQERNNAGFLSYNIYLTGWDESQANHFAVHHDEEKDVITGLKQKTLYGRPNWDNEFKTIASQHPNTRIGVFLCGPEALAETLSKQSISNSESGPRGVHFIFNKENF
# [9] = target: NADPH oxidase 4 (Homo sapiens) (UniProt Q9NPH5); experiment: NOX4-dependent H2O2 signal modulators, primary screen, NOX inhibitor project, cell-based, HEK293-NOX4, tetracycline-induced, Amplex Red fluorescence (AID 1160); details: 45 min, higher = more signal, called active from +8 up or from −8 down
# NADPH oxidase 4 (Homo sapiens), sequence (Q9NPH5 whole entry, looked up): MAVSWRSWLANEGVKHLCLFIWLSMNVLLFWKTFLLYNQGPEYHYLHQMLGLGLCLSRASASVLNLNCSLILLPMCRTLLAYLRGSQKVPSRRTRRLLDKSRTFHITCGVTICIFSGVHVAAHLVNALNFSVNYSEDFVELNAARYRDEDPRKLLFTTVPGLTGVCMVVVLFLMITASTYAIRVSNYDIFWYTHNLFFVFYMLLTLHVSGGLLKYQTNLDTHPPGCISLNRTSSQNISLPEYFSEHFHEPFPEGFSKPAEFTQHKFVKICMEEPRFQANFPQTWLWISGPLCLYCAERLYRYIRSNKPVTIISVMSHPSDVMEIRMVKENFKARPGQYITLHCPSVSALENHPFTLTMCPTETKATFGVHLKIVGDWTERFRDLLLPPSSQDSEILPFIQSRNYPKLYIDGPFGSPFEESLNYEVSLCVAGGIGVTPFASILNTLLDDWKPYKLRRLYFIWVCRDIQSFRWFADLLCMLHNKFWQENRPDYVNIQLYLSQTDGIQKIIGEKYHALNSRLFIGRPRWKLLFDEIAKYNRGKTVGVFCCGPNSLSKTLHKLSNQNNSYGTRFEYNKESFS
# [10] = target: NADPH oxidase 5 (Homo sapiens) (UniProt Q96PH1); experiment: NOX5-dependent H2O2 signal modulators, primary screen, NOX inhibitor project, cell-based, HEK293-NOX5, Amplex Red fluorescence (AID 1161); details: HEK293-NOX5, ionomycin, 45 min, higher = more signal
# NADPH oxidase 5 (Homo sapiens), sequence (Q96PH1 whole entry, looked up): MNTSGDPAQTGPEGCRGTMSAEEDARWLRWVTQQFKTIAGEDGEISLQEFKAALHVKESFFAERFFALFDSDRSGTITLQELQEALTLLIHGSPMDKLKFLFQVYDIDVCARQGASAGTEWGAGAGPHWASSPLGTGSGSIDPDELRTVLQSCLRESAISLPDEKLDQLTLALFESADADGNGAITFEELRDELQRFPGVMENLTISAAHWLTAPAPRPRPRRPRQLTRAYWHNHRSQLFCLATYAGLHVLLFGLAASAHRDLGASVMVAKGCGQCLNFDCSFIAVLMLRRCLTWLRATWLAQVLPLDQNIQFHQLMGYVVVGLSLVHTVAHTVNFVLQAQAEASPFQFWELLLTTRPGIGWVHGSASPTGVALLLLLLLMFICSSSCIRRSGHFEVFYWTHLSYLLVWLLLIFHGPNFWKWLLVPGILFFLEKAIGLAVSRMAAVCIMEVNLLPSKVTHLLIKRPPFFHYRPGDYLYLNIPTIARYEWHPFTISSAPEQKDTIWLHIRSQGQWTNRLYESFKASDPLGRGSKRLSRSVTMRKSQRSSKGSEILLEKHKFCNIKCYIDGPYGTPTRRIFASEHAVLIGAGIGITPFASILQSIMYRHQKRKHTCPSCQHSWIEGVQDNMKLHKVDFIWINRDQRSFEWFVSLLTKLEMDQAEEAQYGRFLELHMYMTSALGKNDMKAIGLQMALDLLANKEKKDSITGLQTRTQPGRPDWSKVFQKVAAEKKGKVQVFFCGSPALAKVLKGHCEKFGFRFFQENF
# [11] = A549 cell viability effects, profiling panel, calcein-AM fluorescence, 48 h, basal (AID 1162); details: higher = more signal; note: test concentration not given here
# [12] = adipocyte viability effects, profiling panel, cell-based, 3T3-L1 adipocytes, calcein-AM fluorescence, 48 h, basal (AID 1163); details: 3T3-L1 adipocytes viability, higher = more signal; note: test concentration not given here
# [13] = HepG2 cell viability effects, profiling panel, calcein-AM fluorescence, 48 h, basal (AID 1164); details: higher = more signal; note: test concentration not given here
# [14] = MM1S cell viability effects, profiling panel, calcein-AM fluorescence, 48 h, basal (AID 1165); details: higher = more signal;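 note: viability of MM1S multiple myeloma cells under basal unstimulated conditions; test concentration not given here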
# [15] = basal RPMI8226 viability, no added stimulus, profiling panel, cell-based, calcein-AM fluorescence, 48 h, PK04 Diversity Set (AID 1166); details: RPMI8226 myeloma viability, higher = more signal;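 note: cells grown under basal conditions without added stimulus; test concentration not given here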
# [16] = basal HepG2 mitochondrial membrane potential changes, profiling panel, cell-based, JC-1 fluorescence, 24 h, 100 nL compound (AID 1167); details: higher = more signal; note: test concentration not given here
# [17] = basal 3T3-L1 adipocyte mitochondrial potential changes, profiling panel, cell-based, JC-1 fluorescence, 3T3-L1 adipocytes, 24 h, 100 nL compound (AID 1168); details: JC-1 mitochondrial fluorescence, higher = more signal, called active from +8 up or from −8 down; note: test concentration not given here
# [18] = basal RPMI8226 mitochondrial membrane potential changes, profiling panel, cell-based, JC-1 fluorescence, 24 h, 100 nL compound (AID 1169); details: RPMI8226 myeloma, JC-1 mitochondrial potential fluorescence, higher = more signal; note: test concentration not given here
# [19] = basal MM1S mitochondrial membrane potential changes, profiling panel, cell-based, JC-1 fluorescence, 24 h, 100 nL compound (AID 1170); details: higher = more signal; note: test concentration not given here
# [20] = A549 lung cancer cell viability effects, profiling panel, resazurin fluorescence, 24 h, PK04 Diversity Set (AID 1171); details: higher = more signal, called active from +8 up or from −8 down; note: test concentration not given here
SMILES,z-score [1],composite z-score [2],z-score [3],z-score [4],z-score [5],z-score [6],z-score [7],z-score [8],z-score [9],z-score [10],z-score [11],z-score [12],z-score [13],z-score [14],z-score [15],z-score [16],z-score [17],z-score [18],z-score [19],z-score [20]
[N-]=[N+]=NCc1ccccc1[C@H]1OC(c2ccc(OCCCO)cc2)=N[C@@]1(CCS(=O)(=O)c1ccccc1)C(N)=O,-0.56 (inactive),0.345,24.1 (active),6.95 (inactive),1.56 (inactive),0.764 (inactive),0.273,1.39 (inactive),2.23 (inactive),1.78,-0.733,0.0036,-0.423,-1.83,-0.973,-2.13,-1.36 (inactive),-0.397,-0.606,0.547 (inactive)
NCCCCCCNC(=O)[C@H]1C[C@H]2C(=O)N[C@@H](Cc3ccccc3)C(=O)N2[C@H]1c1ccc(O)cc1,1.42 (inactive),-0.0094,4.21 (inactive),-0.243 (inactive),0.731 (inactive),-2.2 (inactive),0.316,1.81 (inactive),1.38 (inactive),2.31,0.0513,0.565,-0.623,0.675,0.337,-0.424,0.0433 (inactive),-1,-0.119,1.18 (inactive)
COc1ccc([Si](C)(C)[C@H]2[C@H](CCO)O[C@@]3(C(=O)N(Cc4cccc(N5CCCCC5=O)c4)c4ccccc43)[C@@H]2C)cc1,-0.205 (inactive),0.102,5.16 (inactive),1.94 (inactive),0.558 (inactive),1.38 (inactive),0.781,-5.46 (inactive),-1.46 (inactive),0.189,-1.38,-0.865,-4.36,-2.73,-4.35,-1.59,0.0395 (inactive),-1.1,-2.09,-2.95 (inactive)
[N-]=[N+]=NCc1ccccc1C[C@@]1(C(=O)NCCN2CCOCC2)N=C(c2ccc(OCCCO)cc2)O[C@@H]1c1ccccc1N=[N+]=[N-],-0.337 (inactive),0.534,31.3 (active),27.4 (active),2.72 (inactive),2.46 (inactive),1.17,-3.58 (inactive),-1.36 (inactive),-2.32,-1.6,1.61,-1.05,-1.31,-3.68,0.862,-1.38 (inactive),-0.923,-1.12,-0.0172 (inactive)
COC(=O)[C@@]1(Cc2ccc(OC)cc2)[C@H]2c3cc(C(=O)N(C)C)n(Cc4ccccc4)c3C[C@H]2CN1C(=O)c1ccccc1,-1.25 (inactive),0.748,0.49 (inactive),0.194 (inactive),-1.39 (inactive),0.594 (inactive),0.686,-1.52 (inactive),-1.09 (inactive),2.49,0.0457,0.245,-2.3,-2.27,-2.17,2.45,-0.45 (inactive),-0.398,-1.85,0.616 (inactive)
O=C1C[C@]2(c3ccc([N+](=O)[O-])cc3)C(=O)N(Cc3ccccc3)c3cc(CO)ccc3[C@H]2N1CC12CC3CC(CC(C3)C1)C2,-0.06 (inactive),-0.678,0.556 (inactive),0.37 (inactive),-0.401 (inactive),0.23 (inactive),-0.218,0.135 (inactive),0.256 (inactive),0.664,0.376,-1.02,1.51,0.397,0.329,-0.821,0.286 (inactive),0.589,-1.02,-0.849 (inactive)
C=CC[C@H](OC(=O)Nc1ccc(OC)cc1)c1ccc(O)c2ccccc12,-0.326 (inactive),0.122,5.07 (inactive),0.919 (inactive),-0.0585 (inactive),0.328 (inactive),-0.93,-6.04 (inactive),-1.58 (inactive),-0.343,-1.39,-1.07,-3.1,-2.8,-4.26,-2.68,-1.05 (inactive),-1.02,-2.15,-0.745 (inactive)
COCCCNC(=O)[C@@]1(Sc2ccc(C)cc2)CC(=O)N(Cc2cc(C(F)(F)F)cc(C(F)(F)F)c2)[C@@H]1c1ccc(CO)cc1,0.154 (inactive),-0.0559,0.603 (inactive),0.591 (inactive),1.03 (inactive),0.302 (inactive),-0.103,0.242 (inactive),0.521 (inactive),0.581,0.285,-0.515,0.584,1.35,1.42,0.967,0.895 (inactive),0.786,-0.422,-1.07 (inactive)
COC(=O)[C@@]1(Cc2ccc(OC)cc2)[C@H]2c3cc(C(=O)N(C)C)n(Cc4nc5ccccc5[nH]4)c3C[C@H]2CN1C(=O)c1ccccc1,-2.02 (inactive),0.905,2.03 (inactive),0.724 (inactive),0.482 (inactive),1.25 (inactive),0.123,0.576 (inactive),1.85 (inactive),2.4,-2.46,-0.529,-1.79,-1.37,-3.86,2.13,-1.24 (inactive),-0.737,-1.49,-0.88 (inactive)
